Inconclusive results are not listed. Activity calls are given as the source filed them. Calls come from the whole dose curve; as a rule, active = well fitted inhibition curve with a large enough effect; inconclusive = small, poorly fitted or top-dose-only effect; inactive = no such curve, though single readings can be large or run the other way.

The test is described as follows: Orthogonal mCherry assay for qRT-PCR qHTS of selected Zika virus inhibitors. The conditions noted are these: Vero cells, ZIKV-mCherry infection imaging, 48-72 h; series mostly up to 32.6 µM; activity change, negative = inhibition: at the top concentration. From the text: Description: Assay Submitters (PI): Avindra Nath, Ph.D., National Institute of Neurological Disorders and Stroke (NINDS), Bethesda, MD Radhakrishnan Padmanabhan, Ph.D., Georgetown University (GU), Washington D.C. Zika Virus causes congenital defects, including microcephaly and is associated with Guillain-Barre syndrome, eningoencephalitis and myelitis in infected adult. […] Using a target-based approach, we hope to establish a screening paradigm to uncover novel, cell-active NS2B-NS3 protease (Zika Virus) specific inhibitors from NCATS' collection of small molecules using qHTS. […] Four assay panel was created to identify potential Zika Virus inhibitors. Namely, (1) GU unlinked NS2B-NS3 AMC tagged protease qHTS, (2) GU unlinked NS2B-NS3 Rhodamine tagged protease qHTS, (3) NINDS linked NS2B-NS3 AMC tagged protease qHTS, (4) NINDS linked NS2B-NS3 Rhodamine tagged protease qHTS. Inhibitors of the Zika virus primary screens are confirmed using qRT-PCR secondary assays, mCherry orthogonal assay, and Vero cells viability counterscreen. Early Translation Branch (ETB) National Center for Advancing Translational Sciences (NCATS), Rockville, MD National Institute of Health (NIH), Bethesda, Maryland
384 well ZIKV-mCherry Assay: We have developed a new orthogonal imaging assay in 384-well plate format, which uses recombinant virus ZIKV-mCherry in Vero cells. Briefly, 30 microL of Vero cells derived from a green monkey cell line, were dispensed by Multidrop Dispenser into a clear solid bottom black 384 well plate (ultracarrier, Perkin Elmer LifeSciences) at a concentration of 5,000 cells per well. […] The TIFFs were quantitated using the canned Multi Target Analysis protocol (GE Investigator Workstation software v3.7.2). […] A recombinant Zika viral infection was monitored in the Cy5 channel (cells) using a 2 microm collar dilation from the nuclear bitmap. mCherry objects with an average nuclear RFU intensity above 450 (3 stdev above mean negative control wells) were considered "mcherry positive" and data was analyzed by percent infection rate.
For orientation: In qPCR the cycle at which signal appears reflects the starting amount.
For `O=C1OC(c2ccc(O)c(S(=O)(=O)O)c2)(c2ccc(O)c(S(=O)(=O)O)c2)c2c(Br)c(Br)c(Br)c(Br)c21`, the “activity change, negative = inhibition” value was -37.8% (inactive).

Take `CC(=O)c1c(O)c(C)c(O)c(Cc2c(O)c3c(c(C(=O)/C=C/c4ccccc4)c2O)OC(C)(C)C=C3)c1O`: the Potency was 11.2 µM (active). In the case of `CC(C)=CCC[C@]1(C)C=Cc2c(O)c3c(c(CC=C(C)C)c2O1)O[C@]12C(=C[C@@H]4CC1C(C)(C)O[C@@]2(C/C=C(/C)C(=O)O)C4=O)C3=O`, the Potency was 3.55 µM (active).

The values are drawn from PubChem BioAssay AID1347171 (National Center for Advancing Translational Sciences (NCATS), 2019).
